# Several values for one entry are separate records, joined by “and”; a condition that tells them apart may be missing. Identical values can stand only once. In all, about 190,000 compounds went through this assay and about 6,900 (3.6%) were called active. Rule as the data show it: active = inhibition above about 50%; inactive = the rest. The entries come from a sample that favours actives as a whole. Some structures have more than one record in an assay (separate samples or runs), and their calls can disagree.
# Biological target: Huntingtin (Homo sapiens) (UniProt P42858)
# Experiment: mutant huntingtin-calmodulin interaction inhibitors – biochemical, AlphaScreen, primary screen (AID 1671202);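 also: 0% = both proteins with DMSO and 100% = one protein alone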
# Conditions: AlphaScreen His-mHTT/GST-CaM binding, luminescence; at 15 µM, stronger effect = higher value
# Sequence of Huntingtin (Homo sapiens) (P42858 whole entry, looked up, stated change not applied): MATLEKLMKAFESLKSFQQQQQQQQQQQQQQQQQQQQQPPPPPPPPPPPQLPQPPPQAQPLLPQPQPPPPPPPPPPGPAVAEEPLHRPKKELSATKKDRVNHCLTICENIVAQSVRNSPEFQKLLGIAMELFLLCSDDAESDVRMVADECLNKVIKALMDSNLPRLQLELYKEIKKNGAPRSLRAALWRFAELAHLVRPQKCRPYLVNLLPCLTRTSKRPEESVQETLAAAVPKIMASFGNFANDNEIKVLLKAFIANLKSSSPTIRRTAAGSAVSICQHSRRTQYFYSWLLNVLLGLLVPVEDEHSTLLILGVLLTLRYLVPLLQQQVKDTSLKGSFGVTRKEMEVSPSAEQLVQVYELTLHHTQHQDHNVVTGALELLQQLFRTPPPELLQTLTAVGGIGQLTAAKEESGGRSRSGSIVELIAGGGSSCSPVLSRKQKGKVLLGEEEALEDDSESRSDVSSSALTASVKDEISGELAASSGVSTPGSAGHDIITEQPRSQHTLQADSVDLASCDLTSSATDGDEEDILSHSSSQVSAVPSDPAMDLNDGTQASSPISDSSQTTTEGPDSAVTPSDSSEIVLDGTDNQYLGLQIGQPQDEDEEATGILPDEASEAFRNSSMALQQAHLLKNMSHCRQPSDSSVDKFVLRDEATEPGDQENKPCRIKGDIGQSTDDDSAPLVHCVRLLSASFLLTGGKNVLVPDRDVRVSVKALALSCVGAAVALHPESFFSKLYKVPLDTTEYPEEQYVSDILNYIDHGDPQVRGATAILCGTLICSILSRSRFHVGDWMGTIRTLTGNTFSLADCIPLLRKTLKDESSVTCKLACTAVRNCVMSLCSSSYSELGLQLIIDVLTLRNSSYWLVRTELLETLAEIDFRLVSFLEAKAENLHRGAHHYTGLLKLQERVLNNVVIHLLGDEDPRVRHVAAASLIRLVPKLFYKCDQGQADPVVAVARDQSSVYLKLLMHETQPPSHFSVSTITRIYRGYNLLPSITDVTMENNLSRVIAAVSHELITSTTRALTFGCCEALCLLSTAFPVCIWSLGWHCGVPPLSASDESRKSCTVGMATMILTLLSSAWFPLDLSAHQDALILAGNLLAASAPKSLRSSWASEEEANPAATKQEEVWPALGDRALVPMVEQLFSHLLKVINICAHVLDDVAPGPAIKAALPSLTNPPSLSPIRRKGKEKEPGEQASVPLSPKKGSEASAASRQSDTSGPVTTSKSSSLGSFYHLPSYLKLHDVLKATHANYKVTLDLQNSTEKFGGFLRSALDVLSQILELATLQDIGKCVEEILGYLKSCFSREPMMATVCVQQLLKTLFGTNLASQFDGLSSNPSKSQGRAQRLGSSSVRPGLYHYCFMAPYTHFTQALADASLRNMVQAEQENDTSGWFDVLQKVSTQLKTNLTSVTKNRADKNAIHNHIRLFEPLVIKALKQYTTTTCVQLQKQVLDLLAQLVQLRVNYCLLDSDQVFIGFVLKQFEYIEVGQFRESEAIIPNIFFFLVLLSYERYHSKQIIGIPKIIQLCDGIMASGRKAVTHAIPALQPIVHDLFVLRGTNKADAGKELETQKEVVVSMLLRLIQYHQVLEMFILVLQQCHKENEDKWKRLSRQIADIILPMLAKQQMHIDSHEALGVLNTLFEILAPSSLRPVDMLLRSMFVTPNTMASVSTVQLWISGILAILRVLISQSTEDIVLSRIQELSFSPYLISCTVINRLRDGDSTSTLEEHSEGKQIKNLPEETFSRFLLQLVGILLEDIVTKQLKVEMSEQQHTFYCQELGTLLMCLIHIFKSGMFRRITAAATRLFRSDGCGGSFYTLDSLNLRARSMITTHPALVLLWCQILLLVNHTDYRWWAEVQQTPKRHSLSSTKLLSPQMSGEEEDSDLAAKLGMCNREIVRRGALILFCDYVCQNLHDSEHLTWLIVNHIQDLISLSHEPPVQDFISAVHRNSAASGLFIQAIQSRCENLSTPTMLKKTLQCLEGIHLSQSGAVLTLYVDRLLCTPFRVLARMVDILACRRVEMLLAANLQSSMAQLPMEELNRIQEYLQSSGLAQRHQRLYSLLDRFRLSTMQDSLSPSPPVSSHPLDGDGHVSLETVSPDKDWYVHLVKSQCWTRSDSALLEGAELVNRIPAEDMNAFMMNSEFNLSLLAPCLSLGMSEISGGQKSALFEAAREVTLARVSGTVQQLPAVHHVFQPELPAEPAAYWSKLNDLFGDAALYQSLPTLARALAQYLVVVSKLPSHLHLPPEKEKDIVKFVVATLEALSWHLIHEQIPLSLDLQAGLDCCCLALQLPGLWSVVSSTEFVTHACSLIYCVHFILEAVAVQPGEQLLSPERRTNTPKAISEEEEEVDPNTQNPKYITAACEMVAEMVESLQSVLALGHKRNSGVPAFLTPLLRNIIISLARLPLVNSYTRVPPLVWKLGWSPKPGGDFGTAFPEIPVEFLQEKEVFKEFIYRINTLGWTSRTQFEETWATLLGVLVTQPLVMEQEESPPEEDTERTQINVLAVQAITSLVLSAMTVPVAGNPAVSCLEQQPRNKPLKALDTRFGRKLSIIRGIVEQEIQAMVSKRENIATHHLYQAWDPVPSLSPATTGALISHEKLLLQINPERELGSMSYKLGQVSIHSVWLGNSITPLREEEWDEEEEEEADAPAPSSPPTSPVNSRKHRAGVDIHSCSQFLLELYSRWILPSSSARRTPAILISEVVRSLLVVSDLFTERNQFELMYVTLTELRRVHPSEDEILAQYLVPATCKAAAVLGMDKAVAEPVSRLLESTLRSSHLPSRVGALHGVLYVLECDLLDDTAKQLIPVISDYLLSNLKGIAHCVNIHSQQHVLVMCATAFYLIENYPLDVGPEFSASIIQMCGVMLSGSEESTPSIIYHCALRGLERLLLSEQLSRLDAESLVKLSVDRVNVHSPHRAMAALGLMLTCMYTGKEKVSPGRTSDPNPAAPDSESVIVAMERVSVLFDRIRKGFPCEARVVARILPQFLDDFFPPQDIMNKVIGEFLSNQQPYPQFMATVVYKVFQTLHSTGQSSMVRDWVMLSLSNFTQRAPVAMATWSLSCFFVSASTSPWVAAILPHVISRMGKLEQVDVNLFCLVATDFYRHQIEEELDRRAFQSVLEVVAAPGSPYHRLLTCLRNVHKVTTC
row,SMILES,inhibition
1,COc1ccc(C(=O)Sc2nc(C)cc(C)n2)cc1,98% (active)
2,O=C(CCS(=O)(=O)Cc1ccccc1F)NCCCN1CCCCC1,1% (inactive)
3,Cc1cccc(NC(c2cccc(F)c2)c2ccc3ccc(C)nc3c2O)n1 (stereo not drawn),76% (active)
4,COc1nccnc1N1CCC(N(C)C(=O)c2ccoc2)C1 (stereo not drawn),1.67% (inactive)
5,CCOc1ccccc1C(=O)NCc1ccc2c(c1)cc(C)n2C,38.2% (inactive)
6,CC1(C)CC(=O)C2=C(C1)Nc1ccccc1NC2c1ccc(Br)cc1 (stereo not drawn),3.9% (inactive)
7,COc1cccc(C(=O)N2CCC(c3nnc(C(F)(F)F)o3)CC2)c1OC,-7.5% (inactive)
8,COc1ccc(N2C(=O)C3CCCN3C2c2ccc(Cl)c(Cl)c2)cc1 (stereo not drawn),68% (active)
9,CCOC(=O)C1CCc2sc(NC(=O)Cn3nc(C)cc3C)nc21 (stereo not drawn),-9.9% (inactive)
10,Cc1ccc(C(=O)Nc2ccc(-n3cnnn3)c(C)c2)cc1,-6.6% (inactive)
11,N#CSc1ccc(NC(=O)c2ccc(-n3cnnn3)cc2)cc1,8.8% (inactive)
12,COc1cccc(CN2CCN(C/C=C/c3ccccc3)CC2)c1OC,6.9% (inactive)
13,O=C(Nc1ccc2c(c1)OCO2)N1CCOc2ccccc21,7.08% (inactive)
14,CCOc1ccc(CC(=O)N2CC3CC2CC3NC(=O)c2ccccc2)cc1 (stereo not drawn),5.36% (inactive)
15,O=C(c1ccc(C(F)(F)F)cc1)N1CCC(=O)N([C@H](COCc2ccccc2)Cc2ccccc2)CC1,99.4% (active)
16,NS(=O)(=O)c1ccc(C(=O)NCCOc2ccc(-c3ccccn3)nn2)cc1,100% (active)
17,COc1ccc(-c2coc3c4c(ccc3c2=O)OCN(CC(C)C)C4)cc1,-3.5% (inactive)
18,Nc1c(C(=O)Nc2ccccc2I)sc2nc(-c3cccs3)ccc12,-8% (inactive)
19,O=C(NCC1(c2ccccc2)CCOCC1)C(=O)Nc1cccnc1,-3.4% (inactive)
20,COc1ccccc1C1(CCNCc2ccc3c(c2)OCO3)CCOC(C)(C)C1 (stereo not drawn),3.46% (inactive)
21,COc1ccc(C(=O)N2CCN(c3ccc(Cl)cc3[N+](=O)[O-])CC2)cc1Br,14.9% (inactive)
22,CN1CCN(c2cc(C(=O)O)c3cc(F)ccc3n2)CC1,3.5% (inactive)
23,CC1(C)CC(=O)c2sc(NC(=O)C(C)(C)Oc3ccc(Cl)cc3)nc2C1,-1% (inactive)
24,O=C(CSc1nnc(-c2ccco2)n1-c1ccccc1)Nc1ccc(F)cc1,11.2% (inactive)

row,SMILES,inhibition
1,O=C(Nc1ccc(F)cc1)c1cc(S(=O)(=O)NCCc2ccc(Cl)cc2)ccc1F,61% (active)
2,CN(Cc1cn(Cc2ccc(C(F)(F)F)cc2)nn1)C1CN(Cc2cn(Cc3ccc(C(F)(F)F)cc3)nn2)S(=O)(=O)C1 (stereo not drawn),10.9% (inactive)
3,OC(COCC12CC3CC(CC(C3)C1)C2)CN1CCc2ccccc2C1 (stereo not drawn),35.2% (inactive)
4,Cc1cccc(-n2nc3c(c2NC(=O)C2CC2)CSC3)c1C,8% (inactive)
5,c1ccc(-c2nnc(N3CCOCC3)c3ccccc23)cc1,-4.1% (inactive)
6,Cc1ccc(NC(=O)CN2C(=O)C(c3ccc(Cl)cc3)=NC2(C)C)cc1,-11.7% (inactive)
7,O=C(COc1ccccc1)Nc1nc2ccccc2s1,-8.3% (inactive)
8,Brc1ccc(CNC23CN4CN(CN(C4)C2)C3)cc1,2% (inactive)
9,Cn1nccc1C(=O)N1CCC(c2nncn2-c2ccccc2)CC1,-1.38% (inactive)
10,Cc1cccc(-n2nc3c(c2NC(=O)c2cccc(Cl)c2)CS(=O)(=O)C3)c1C,16% (inactive)
11,Cc1nn2c(=O)/c(=C/c3ccc(-c4ccc(F)cc4)o3)sc2nc1=O,-2% (inactive)
12,Cc1ccc(S(=O)(=O)N2CCC(=O)N([C@H](COCc3ccccc3)Cc3ccccc3)CC2)cc1,-1.2% (inactive) and -4% (inactive)
13,CSc1cccc(NC(=O)c2ncn[nH]2)c1,0.6% (inactive)
14,Cc1cc(C)nc(NC(=O)c2cccc(F)c2)c1,-6.5% (inactive)
15,CCOc1ccc(CN2C(=O)CCC2(C)C(=O)NC2CCCC2)cc1OC (stereo not drawn),16% (inactive)
16,CCC(=O)N1CCc2ccccc2C1C(=O)NCc1ccc(OC)cc1 (stereo not drawn),3.87% (inactive)
17,COc1ccc(C2CC(c3ccc(C)cc3)Nc3nc(N)nn32)cc1 (stereo not drawn),11.1% (inactive)
18,O=c1cc(-c2ccccc2F)oc2ccc(Cl)cc12,-8.7% (inactive)
19,Cc1cc(C)c(NC(=O)CNC2CC(C)(C)NC(C)(C)C2)c(C)c1,-6.9% (inactive)
20,Cc1cccc(-c2nc(CN3CCN(C(=O)C4CC4)CC3)no2)c1,4.1% (inactive)
21,O=c1[nH]c(C=C2C=Nc3ccc(Br)cc32)c(O)n1Cc1ccc(Br)cc1,93% (active)
22,N#Cc1c(N=Cc2ccc(Br)cc2)sc2c1CCC2,23% (inactive)
23,C=CCN(C(C)=O)c1nc(C)c(Cl)c(OC)n1,-2% (inactive)
24,CCOC(=O)N1CCC2(CC1)N=C(c1cc(Cl)ccc1O)CC(c1ccc(C)cc1)N2 (stereo not drawn),6.77% (inactive)

row,SMILES,inhibition
1,O=C(Nc1ccc(C(F)(F)F)cc1)N1CCc2c(nc[nH]c2=O)C1,-3.4% (inactive)
2,CC(=O)N1c2c(cc(Br)cc2S(=O)(=O)Nc2cccc([N+](=O)[O-])c2)CC1C (stereo not drawn),6% (inactive)
3,O=C(c1ccc(Cl)cc1)N(Cc1cc(-c2ccccc2)on1)C1CC1,-12.1% (inactive)
4,Cc1ccccc1COc1cccc(/C=C2\C(=O)NN(c3ccccc3)C2=O)c1,7% (inactive)
5,Cc1ccccc1C1=N/C(=C\c2ccc(Br)cc2)C(=O)O1,-1% (inactive)
6,CCCCN1C(=O)C(C)(C(=O)Nc2cccc(OC)c2)Oc2cccnc21 (stereo not drawn),4.7% (inactive)
7,CS(=O)(=O)N1CCc2cc(NC(=O)Nc3ccccc3)ccc21,12.4% (inactive)
8,COc1ccc2nc(NCCn3cccn3)sc2c1,-1.7% (inactive)
9,CCOc1cc(CNC(=O)C2CCN(c3nnc4ccccn34)CC2)ccc1OC,2.75% (inactive)
10,COc1cccc(C(=O)N(CC#N)CC#N)c1,4.4% (inactive)
11,COc1ccc(C2=NC3(CCN(CC(=O)NCc4ccc(C)cc4)CC3)NC2=O)cc1,18.4% (inactive)
12,Cc1cc(C)cc(N2C(=O)C(N3C(=O)c4ccccc4C3=O)C2c2ccc(F)cc2)c1 (stereo not drawn),3% (inactive)
13,Cc1ccc(Nc2nc(-c3ccc(O)cc3O)cs2)nc1,100% (active)
14,COc1ccc(CN2CCN(Cc3cc(OC)c(OC)c(OC)c3)CC2)cc1,2.6% (inactive)
15,COc1cccc(C2CC(=O)C3=C(C2)Nc2ccccc2NC3c2cccc(F)c2)c1 (stereo not drawn),25% (inactive)
16,Fc1ccc(C2CC(c3ccc(Br)cc3)Nc3ncnn32)cc1 (stereo not drawn),7% (inactive)
17,Cc1ccc2[nH]cc(CCN3CC(C(=O)Nc4cccc(Br)c4)CC3=O)c2c1 (stereo not drawn),39.7% (inactive)
18,CCC(=O)Oc1ccc2c(C)c(-c3ccccc3)c(=O)oc2c1,-4.1% (inactive)
19,CC(C)NC(=O)c1cn(-c2ccc(F)cc2)nn1,3.4% (inactive)
20,N#C/C(=C\c1cn[nH]c1-c1cccs1)c1nc2ccccc2[nH]1,37% (inactive)
21,COc1ccc(-c2cc3c(c4c2ccn4C)C2CCC3C2)cn1 (stereo not drawn),52.6% (active)
22,O=C(NCc1ccccn1)C1CN(C(=O)c2ccncc2)CC12CCCCC2 (stereo not drawn),-2.9% (inactive)
23,CCOC(=O)N1CCN(Cc2nc(-c3ccc(N4CCCCCC4)nc3)no2)CC1,78.7% (active)
24,O=C(c1ccncc1)N1N=C(c2ccc(Cl)cc2)CC1(O)C(F)(F)F (stereo not drawn),58% (active)

row,SMILES,inhibition
1,O=[N+]([O-])c1ccccc1S(=O)(=O)Nc1cccc2cccnc12,98.6% (active) and 99% (active)
2,CC(C)(C)C(=O)N1CCCC2(C1)Nc1ccccc1NC2=NCc1ccccc1 (stereo not drawn),100% (active)
3,O=C(NCc1ccncc1)C1CC(=O)N(Cc2ccccc2F)C1 (stereo not drawn),3.4% (inactive)
4,O=C1CC[C@H](O)CCN1[C@H](CSc1ccc(Br)cc1)Cc1ccccc1,24.2% (inactive)
5,CCOc1ccc(S(=O)(=O)Nc2ccccc2F)c2cccnc12,4% (inactive)
6,CCN1CCC2(CC1)N=C(c1ccccc1O)CC(c1ccc(C)cc1)N2 (stereo not drawn),51.5% (active)
7,COc1ccc(C2CC(c3ccc(Cl)cc3Cl)Nc3nc(N)nn32)cc1OC (stereo not drawn),70.9% (active)
8,CCNC(=O)C1Cc2ccc(OC)cc2N2CCN(c3ccccc3OC)CC12 (stereo not drawn),47% (inactive)
9,CC1=Nc2c(ccc3cccnc23)C1(C)C,66.6% (active) and 14.1% (inactive)
10,Cc1ccnc(NC(=O)c2c(O)c3cccc4c3n(c2=O)CCC4)c1,4% (inactive)
11,Cc1[nH]nc(-c2ccc(S(=O)(=O)N3CCC(N4CCCCC4)CC3)s2)c1C,7.48% (inactive)
12,CC(=O)Nc1ccc(N2CCCCC2)nc1,2.4% (inactive)
13,CCn1c(=O)c2c(n3c(SCC(N)=O)nnc13)-c1ccccc1CC21CCCCC1,54% (active)
14,COc1ccc(C=C2Oc3c(ccc4c3CN(Cc3ccc(OC)c(OC)c3)CO4)C2=O)cc1OC,44% (inactive)
15,COc1ccc(C(=O)CSc2nc(N)cc(=O)[nH]2)cc1[N+](=O)[O-],3.7% (inactive)
16,CCc1cccc(NC(=O)N2CCc3c(nc4cc(-c5ccc(OC)cc5)[nH]n4c3=O)C2)c1,26.8% (inactive)
17,COc1ccc(/C=C2/C(=O)N(c3ccccc3)N=C2C)c(OC)c1,25% (inactive)
18,N#Cc1sc2nc(-c3cccs3)ccc2c1N,5% (inactive) and -18.7% (inactive)
19,Cn1nc(-c2nc(Cc3ccccc3)no2)c2c1CCN(C(=O)c1ccccc1Cl)C2,6.74% (inactive)
20,Cc1cc(SCC(=O)NCc2ccc3c(c2)OCO3)nc2ccccc12,-10.7% (inactive)
21,Cc1nc(-c2ccccc2)sc1C(=O)NCCOc1ccc(-c2cccs2)nn1,6% (inactive)

# — PubChem BioAssay AID1671202 (University of Kansas High Throughput Screening Laboratory, 2021)
